In general, AC50 refers to the midpoint of the concentration-response curve, whichever way the signal moves.

Here are results for 16 molecules from PubChem BioAssay (EPA / NIEHS).

Values joined by “and” are separate entries in the source; they are usually repeats but may differ in a detail not shown here. Equal entries are not always repeated. Where a structure was tested more than once in an assay, its records may differ in their call. Active and inactive are the calls of the source. The calls were made as follows: active = hit-call score of the fitted dose curve at least 0.9, where 1 is the maximum; inactive = score below 0.9.

Test [1] has as its target CCAAT/enhancer-binding protein beta (Homo sapiens) (UniProt P17676). As to the kind of experiment: ATG_C_EBP_CIS: Attagene CIS-FACTORIAL HepG2 Assay for human CCAAT/Enhancer Binding Protein (C/EBP) beta (AID 2282927). The following applies: HepG2 Attagene cis-factorial transcription factor reporter; actives raise or lower the signal. Put shortly:
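HepG2, transient MRTU transfection, 24 h treatment. RT-PCR plus CE fluorescence; DMSO negative control, bidirectional fit.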

Test [2] is described as follows: ATG_CMV_CIS: Attagene CIS-FACTORIAL HepG2 Assay for human CMV (Internal Marker) (AID 2282928).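 Also: endpoint acts as a background internal control marker rather than a target.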 The conditions noted are these: HepG2 CMV promoter reporter, transcription factor profiling; actives raise or lower the signal. Put shortly:
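HepG2 cells transiently transfected with multiple cis-regulated reporter units; 24 h compound exposure. Reporter mRNA quantified by RT-PCR, 6-FAM primer-extension labeling, HpaI digestion and capillary electrophoresis; bidirectional fitting against DMSO baseline.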

Test [3] in a line: ATG_DR4_LXR_CIS: Attagene CIS-FACTORIAL HepG2 Assay for human Liver X Receptor (LXR), DR4 submotif (AID 2282929). The following applies: HepG2 Attagene DR4 cis-reporter, mRNA transcription; AC50: actives raise or lower the signal unless noted; outcome: actives raise or lower the signal unless noted. Put shortly: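 HepG2, transient MRTU transfection, cis-element (DR4) promoter; 24 h compound exposure; total RNA → oligo(dT) RT → PCR → 6-FAM primer extension → HpaI cut → CE. Gain/loss vs DMSO, bidirectional fit.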

A short description of test [4]: ATG_AP_1_CIS: Attagene CIS-FACTORIAL HepG2 Assay for human Activator Protein 1 (AP-1) (AID 2282931). The conditions noted are these: HepG2 Attagene cis-factorial AP-1 reporter mRNA; actives raise or lower the signal. Put shortly:
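Transient MRTU transfection of HepG2 → 24 h chemical treatment → RNA isolation, RT-PCR, 6-FAM labelling, HpaI digest → capillary electrophoresis. Fit: bidirectional, DMSO negative control.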

A short description of test [5]: ATG_AP_2_CIS: Attagene CIS-FACTORIAL HepG2 Assay for human Activator Protein 2 (AP-2) (AID 2282932). The conditions noted are these: HepG2 AP-2 cis-reporter, Attagene transcription factor profiling; AC50: actives raise or lower the signal unless noted; outcome: actives raise or lower the signal unless noted. Put shortly:
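HepG2 cells transiently transfected with cis-element reporter units and exposed for 24 h. Reporter mRNA measured by RT-PCR, FAM labelling, HpaI digestion and capillary electrophoresis. Changes in either direction fitted relative to DMSO.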

Test [6] in a line: ATG_BRE_CIS: Attagene CIS-FACTORIAL HepG2 Assay for human Bone Morphogenetic Protein (BMP) Response Element (BRE) (AID 2282933). The following applies: HepG2 BMP response element reporter, Attagene transcription factor profiling; actives raise or lower the signal. Put shortly:
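A HepG2 multiplex reporter system measured inducible reporter mRNA 24 h post-dosing. Detection: RT-PCR, 6-FAM primer extension, HpaI digestion, capillary electrophoresis. Activity fitted bidirectionally relative to DMSO.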

Test [7] deals with Transcription factor E2F1 (Homo sapiens) (UniProt Q01094). The experiment in a line: ATG_E2F_CIS: Attagene CIS-FACTORIAL HepG2 Assay for human E2F Transcription Factor 1 (AID 2282935). The following applies: HepG2 Attagene cis-reporter, E2F reporter RNA transcripts; actives raise or lower the signal. Put shortly:
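Endogenous E2F1 activity read through cis-promoter reporter units transfected into HepG2. After 24 h compound treatment, reporter mRNA measured by RT-PCR, HpaI digestion and capillary electrophoresis. Bidirectional fit versus DMSO.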

Test [8] is described as follows: ATG_E_Box_CIS: Attagene CIS-FACTORIAL HepG2 Assay for human Enhancer Box (E-box) (AID 2282936). The following applies: HepG2 E-box cis-reporter transcription, actives raise or lower the signal. Put shortly:
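HepG2 cells transiently transfected with multiplexed cis-element reporter units, dosed 24 h; reporter mRNA quantified by RT-PCR, 6-FAM labelling, HpaI digestion and capillary electrophoresis. E-box (USF1) signal fitted bidirectionally vs DMSO.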

Test [9] deals with Retinoic acid receptor alpha (Homo sapiens) (UniProt P10276). The experiment in a line: ATG_DR5_RAR_CIS: Attagene CIS-FACTORIAL HepG2 Assay for human Retinoic Acid Receptor Alpha (RARE), DR5 submotif (AID 2282934).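 As to AC50: reporter responds to endogenous RAR alpha beta and gamma in HepG2 not RARA alone.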 The conditions noted are these: HepG2 Attagene cis-factorial RARE DR5 reporter, mRNA; actives raise or lower the signal. Put shortly:
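After 24 h of chemical exposure, transiently transfected HepG2 cells were lysed for total RNA; the DR5-regulated reporter transcript was quantified via RT-PCR and capillary electrophoresis, with activity fitted bidirectionally against DMSO.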

Retinoic acid receptor alpha (Homo sapiens), sequence (P10276 whole entry, looked up): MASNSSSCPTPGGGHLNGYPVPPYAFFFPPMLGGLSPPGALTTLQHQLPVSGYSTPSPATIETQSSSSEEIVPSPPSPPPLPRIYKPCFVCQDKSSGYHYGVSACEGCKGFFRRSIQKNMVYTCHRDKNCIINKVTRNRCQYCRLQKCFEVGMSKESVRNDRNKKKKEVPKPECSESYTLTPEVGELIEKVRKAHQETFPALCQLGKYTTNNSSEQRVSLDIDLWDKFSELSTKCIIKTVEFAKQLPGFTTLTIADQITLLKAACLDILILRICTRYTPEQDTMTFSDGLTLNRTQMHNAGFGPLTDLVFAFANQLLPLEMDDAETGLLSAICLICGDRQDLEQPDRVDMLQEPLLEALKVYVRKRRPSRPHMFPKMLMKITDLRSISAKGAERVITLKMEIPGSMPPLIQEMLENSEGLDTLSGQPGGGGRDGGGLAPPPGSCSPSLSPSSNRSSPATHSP
CCAAT/enhancer-binding protein beta (Homo sapiens), sequence (P17676 whole entry, looked up): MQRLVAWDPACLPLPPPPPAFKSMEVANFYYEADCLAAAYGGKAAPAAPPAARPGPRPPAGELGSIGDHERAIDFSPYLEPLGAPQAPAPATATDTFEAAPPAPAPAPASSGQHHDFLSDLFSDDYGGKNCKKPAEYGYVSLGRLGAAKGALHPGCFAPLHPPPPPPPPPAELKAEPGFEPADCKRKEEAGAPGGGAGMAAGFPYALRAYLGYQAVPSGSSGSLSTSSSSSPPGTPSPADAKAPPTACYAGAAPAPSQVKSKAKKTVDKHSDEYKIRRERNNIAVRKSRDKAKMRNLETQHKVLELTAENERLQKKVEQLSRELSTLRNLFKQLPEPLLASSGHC
Transcription factor E2F1 (Homo sapiens), sequence (Q01094 whole entry, looked up): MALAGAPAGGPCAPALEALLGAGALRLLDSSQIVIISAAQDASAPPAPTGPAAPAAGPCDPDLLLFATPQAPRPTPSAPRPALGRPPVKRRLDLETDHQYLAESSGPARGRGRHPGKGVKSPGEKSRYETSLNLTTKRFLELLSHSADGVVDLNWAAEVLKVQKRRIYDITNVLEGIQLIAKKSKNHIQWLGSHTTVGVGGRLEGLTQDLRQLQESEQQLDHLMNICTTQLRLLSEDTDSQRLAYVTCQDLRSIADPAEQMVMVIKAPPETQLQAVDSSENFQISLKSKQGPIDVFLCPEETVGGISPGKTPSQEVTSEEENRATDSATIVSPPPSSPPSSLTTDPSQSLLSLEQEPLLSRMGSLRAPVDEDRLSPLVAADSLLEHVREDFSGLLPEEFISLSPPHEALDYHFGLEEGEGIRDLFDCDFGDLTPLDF

For `CN(C)c1ccc(C(=C2C=CC(=[N+](C)C)C=C2)c2ccccc2)cc1`, the result in [1], in [2], in test [4], in [5], in test [6] and in test [7] was inactive. The AC50 was 2.07 µM (active) and 1.26 µM (active) in test [3]; 0.472 µM (active) in test [4]; 2.72 µM (active) in [5]; 3.63 µM (active) and 1.85 µM (active) in test [8].

Take `Oc1c(Cl)cc(Cl)cc1Sc1cc(Cl)cc(Cl)c1O`: the outcome in test [1], in [2], in [3], in test [4], in [5] and in test [9] was inactive. Further, the outcome in test [8] was inactive. Further, the concentration at half-maximal activity (AC50) in [6] is 1.9 µM (active).

For `CCOCCOCC`, the result in test [1], in test [2], in test [3], in test [4], in test [5] and in test [9] was inactive. For the same molecule, the result in test [7] and in test [8] was inactive.

For the molecule `Cc1cc(Cc2cc(C)cc(C(C)(C)C)c2O)c(O)c(C(C)(C)C)c1`, the AC50 in test [1] was 31.8 µM (active); in test [2], 7.15 µM (active); in test [3] it was 100 µM (active); in test [4] it was 24.9 µM (active); in test [9], 11.4 µM (active); in [7], 170 µM (active). For the same molecule, the outcome in test [5], in [6] and in test [8] was inactive.

Take `Nc1ccn([C@@H]2O[C@H](CO)[C@@H](O)C2O)c(=O)n1` (stereo partly drawn): the outcome in [1], in [2], in test [3], in test [4], in test [5] and in [6] was inactive. Besides, in test [7], the molecule was called inactive.

As to `CN(Cc1cnc2nc(N)nc(N)c2n1)c1ccc(C(=O)N[C@@H](CCC(=O)O)C(=O)O)cc1`, the result in test [1], in [2], in test [3], in [4], in test [5] and in test [6] was inactive. Moreover, the result in test [9], in [7] and in test [8] was inactive.

In the case of `CCCCCCCCCC=CCC1CC(=O)OC1=O` (stereo not drawn), the result in test [1], in [3], in test [4], in test [5], in test [6] and in test [7] was inactive. In test [8], the outcome was inactive. Also, in test [2], the concentration at half-maximal activity (AC50) was 66.8 µM (active).

As to `CCc1ccccc1O`, the outcome in test [1], in test [2], in [3], in test [4], in [5] and in test [6] was inactive. Further, the outcome in [7] and in test [8] was inactive.

For the molecule `CCCCCc1ccc(O)cc1`, the result in test [1], in test [4], in test [5], in test [6], in test [9] and in [8] was inactive. Also, the AC50 in test [2] is 33.4 µM (active); in [3], 33 µM (active).

Turning to `O=S(=O)(c1ccc(OCc2ccccc2)cc1)c1ccccc1O`, the AC50 in test [1] is 23.1 µM (active); in test [2], 51.6 µM (active); in test [3], 33.4 µM (active); in [9] it was 31.7 µM (active). The call in [4], in test [5], in test [6] and in test [8] was inactive.

Turning to `CNNCc1ccc(C(=O)NC(C)C)cc1`, the result in test [1], in test [2], in test [3], in [4], in test [5] and in [6] was inactive. Also, the call in test [7] and in [8] was inactive.

As to `CC(=O)Nc1ccc(O)cc1`, the result in test [1], in [2], in [3], in test [4], in test [5] and in test [6] was inactive. Also, the molecule was classed as inactive in test [9], in [7] and in [8].

As to `CC(C)CCOCCC(C)C`, the outcome in test [1], in test [2], in [3], in [4], in test [5] and in test [6] was inactive. The outcome in test [9], in test [7] and in test [8] was inactive.

Turning to `CC[N+](CC)(CC)Cc1ccccc1`, the outcome in test [1], in [2], in test [3], in [4], in test [5] and in test [6] was inactive. Moreover, the molecule was called inactive in test [9], in test [7] and in test [8].

Turning to `FC(F)(F)C1(F)C(F)(F)C(F)(F)C(F)(F)C1(F)F`, the result in [1], in [2], in test [3], in test [4], in [5] and in test [7] was inactive. Further, in [8], the result was inactive.

`CCCCCCOC(=O)c1ccc(O)cc1`: the outcome in test [1], in test [6] and in test [9] was inactive. Besides, the half-maximal activity concentration (AC50) in [2] is 51 µM (active); in test [3] it was 41.8 µM (active); in test [4], 50.4 µM (active); in [5] it was 54.9 µM (active); in test [8], 51.6 µM (active).
